Assay results taken from PubChem BioAssay AID916 (National Center for Advancing Translational Sciences (NCATS), 2007).
Results filed as inconclusive are left out. Active and inactive are the calls of the source. Calls follow the shape of the dose curve; as a rule, active = well fitted activation curve with a large enough effect in the signal ratio, with a control signal flat (not every such curve was filed as active); inconclusive = small, poorly fitted or top-dose-only effect, or a change in a side signal; inactive = flat fitted curve, though single readings scatter; the % refers to the signal ratio.

Assay: Confirmation Concentration-Response Assay for Cell signaling CRE-BLA (Fsk stim)
Description: NIH Molecular Libraries Screening Centers Network [MLSCN] NIH Chemical Genomics Center [NCGC] MLSCN Grant: 1X01MH079867-01 Assay Provider: Marshall W. Nirenberg, U.S. National Heart, Lung and Blood Institute CRE beta-lactamase Assay Overview Memories persist for different lengths of time, from seconds or minutes to a lifetime. There are two kinds of memory: short-term memory (STM) and long-term memory (LTM). STM lasts for minutes to hours, which maybe mediated by modifications of molecules involved in synaptic functions. LTM lasts for days or longer, and may be due to the formation of new synapses or restructuring of existing synapses. LTM, but not STM, requires gene transcription and synthesis of proteins. CREB (cyclic-AMP Responsive Element Binding Protein) is one of the candidates plays an important role for enhancement of some types of LTM. CREB, a family of transcription factors, regulates the transcription of genes containing cAMP Responsive Elements (CRE). CRE is a nucleotide sequence often found in the promoter regions of genes that are binding sites for CREB. Using a beta-lactamase reporter-gene under control of cAMP responsive element, a cell-based assay [CellSensor(TM) CRE-bla CHO developed by Invitrogen Corp.] was used to measure forskolin-induced signaling. The selected compounds were measured for their ability to modulate positively the action of EC10 NKH 477, a water soluble forskolin, on reporter gene activity. Compounds were screened in a titration series in 1536-well format. Positive modulators were identified based on the AC50 values derived from the screening data.
NCGC Assay Protocol Summary 2000 cells/5uL in Opti-MEM medium containing 0.5% dialyzed FBS, 0.1 mM NEAA, 1 mM sodium pyruvate and 10 mM HEPES was dispensed into 1536-well plates and cells were cultured at 37 degrees Celsius overnight. Next day 23 nL of compounds or DMSO were delivered to each well using a pin tool, and 1uL of EC10 level of NKH 477, or EC100 level of IBMX, a PDE inhibitor, in the present of NKH 477, or assay medium was added. And then the plates were incubated at 37 degrees Celsius for 3 hours. 1 uL of CCF4-dye mixture was added to each well. After incubated at room temperature for 2 hours the plates were measured on an EnVision plate reader at Excitation 405nm, Emission1=460nm and Emission 2=530nm. The %Activity was determined from the ratio of 460nm/530nm. Keywords: NIH Roadmap, MLSCN, MLSMR, qHTS, NCGC, CRE, beta-lactamase reporter-gene assay.

| Structure (SMILES) | Potency |
| --- | --- |
| COc1cc2c(c(OC)c1OC)-c1ccc(OC)c(=O)cc1[C@@H](NC(C)=O)CC2 | 5.01 µM (active) |
| Cn1c(O)c(C=NCCOc2ccc(Cl)cc2)c(=O)n(C)c1=O | 15.8 µM (active) |
| CC(C)C(=O)N1CCN(CCN=Cc2c(O)n(C)c(=O)n(C)c2=O)CC1 | inactive |
| Cn1c(C(=O)N2CCC3(CC2)OCCO3)cc2c(=O)n(C)c3ccccc3c21 | 25.1 µM (active) |
